Reference: PubChem BioAssay
Values without a mark were called inactive. For some assays here: Results with a measured potency or affinity are listed apart. Activity calls are given as the source filed them. Unless noted, the rule behind the calls is not given here.

Assays:
[1] = antimalarial activity against Dd2 strain (AID 2302;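 active = growth inhibition above 50% at the single 2 µM test dose, taken to imply half-maximal potency below 2 µM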;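 note: 0% = DMSO untreated growth and 100% = chloroquine plus artemisinin killed control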); conditions: P. falciparum Dd2 in RBCs, LDH growth readout, 72 h; at 2 µM; active compounds read high
[2] = HepG2 cytotoxicity, primary screen, cytotoxicity control for P. falciparum antimalarial project, cell-based, ATP luminescence (AID 2303;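 active = inhibition above 50%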;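 note: 0% = DMSO wells and 100% = digitonin-killed cells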); conditions: HepG2 viability, 24-48 h, at 10 µM, active compounds read high
[3] = molecular target: L-lactate dehydrogenase (Plasmodium falciparum (isolate CDC / Honduras)) (UniProt Q27743); assay: PfLDH activity inhibition – cell lysate, 3D7 strain, counter-screen for P. falciparum growth inhibition project (AID 2304);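 note: 0% = vehicle and 100% = reference inhibitor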; conditions: P. falciparum 3D7 crude extract, LDH APAD/NBT absorbance; at 2 µM; active compounds read high
Sequence of L-lactate dehydrogenase (Plasmodium falciparum (isolate CDC / Honduras)) (Q27743 whole entry, looked up): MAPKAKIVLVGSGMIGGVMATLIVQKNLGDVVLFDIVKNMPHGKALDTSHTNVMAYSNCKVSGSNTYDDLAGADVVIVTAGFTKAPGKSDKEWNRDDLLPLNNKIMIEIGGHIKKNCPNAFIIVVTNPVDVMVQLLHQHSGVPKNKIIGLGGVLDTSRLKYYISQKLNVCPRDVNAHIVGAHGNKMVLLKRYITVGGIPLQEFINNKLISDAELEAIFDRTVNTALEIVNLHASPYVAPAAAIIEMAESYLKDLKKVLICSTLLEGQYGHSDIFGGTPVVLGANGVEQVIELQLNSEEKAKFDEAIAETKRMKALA

[4] = inhibition of 3D7 malaria parasite growth – strain 3D7 (AID 2306);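 note: 0% = DMSO wells and 100% = chloroquine plus artemisinin control wells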; conditions: P. falciparum 3D7 erythrocytic growth, LDH absorbance, 72 h; at 2 µM; active compounds read high
[5] = molecular target: Calcium-dependent protein kinase 1 (Plasmodium falciparum (isolate 3D7)) (UniProt P62344); assay: PfCDPK1 kinase inhibitors, biochemical, TCAMS library (AID 1159585; cut-off not given, nearly all actives have IC50 up to about 0.98 µM;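 note: inhibitors leave more ATP so luminescence rises with inhibition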); conditions: recombinant PfCDPK1, Kinase-Glo ATP depletion luminescence
Sequence of Calcium-dependent protein kinase 1 (Plasmodium falciparum (isolate 3D7)) (P62344 whole entry, looked up): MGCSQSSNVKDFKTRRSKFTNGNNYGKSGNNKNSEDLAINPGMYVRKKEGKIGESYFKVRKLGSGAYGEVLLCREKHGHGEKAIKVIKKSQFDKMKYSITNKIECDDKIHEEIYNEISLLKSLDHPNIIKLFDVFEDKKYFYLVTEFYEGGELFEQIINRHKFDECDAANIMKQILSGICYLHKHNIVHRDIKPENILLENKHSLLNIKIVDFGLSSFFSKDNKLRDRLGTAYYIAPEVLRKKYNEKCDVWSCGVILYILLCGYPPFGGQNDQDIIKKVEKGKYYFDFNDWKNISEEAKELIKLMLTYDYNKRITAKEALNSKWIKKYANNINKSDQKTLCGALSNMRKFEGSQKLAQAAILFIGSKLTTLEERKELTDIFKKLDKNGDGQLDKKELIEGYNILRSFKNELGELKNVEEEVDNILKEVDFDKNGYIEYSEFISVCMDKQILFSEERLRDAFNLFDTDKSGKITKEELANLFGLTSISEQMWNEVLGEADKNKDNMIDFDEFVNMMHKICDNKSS

[6] = molecular target: Plasmodium falciparum protein kinase 6 (PK6, PF3D7_1337100) (UniProt Q8IDW1); assay: PfPK6 kinase inhibitors, biochemical, TCAMS library (AID 1159586); conditions: recombinant PfPK6, Kinase-Glo ATP depletion luminescence
Sequence of Plasmodium falciparum protein kinase 6 (PK6, PF3D7_1337100) (Q8IDW1 1-305): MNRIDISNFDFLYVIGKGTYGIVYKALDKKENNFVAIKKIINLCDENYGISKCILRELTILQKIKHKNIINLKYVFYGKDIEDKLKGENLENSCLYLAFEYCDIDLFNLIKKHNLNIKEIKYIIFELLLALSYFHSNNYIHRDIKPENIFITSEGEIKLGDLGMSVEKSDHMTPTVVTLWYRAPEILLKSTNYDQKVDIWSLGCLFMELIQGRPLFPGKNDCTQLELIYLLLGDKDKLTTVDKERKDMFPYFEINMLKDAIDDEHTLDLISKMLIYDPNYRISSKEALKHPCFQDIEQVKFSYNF

[7] = molecular target: Protein kinase 7 (PK7), Plasmodium falciparum 3D7 (PF3D7_0213400) (UniProt Q7YTF7); assay: inhibition of Plasmodium PK7 catalytic activity – biochemical, TCAMS antimalarial set, Kinase-Glo luminescence (AID 1159587); conditions: recombinant PfPK7, Kinase-Glo ATP depletion luminescence
Sequence of Protein kinase 7 (PK7), Plasmodium falciparum 3D7 (PF3D7_0213400) (Q7YTF7 1-343): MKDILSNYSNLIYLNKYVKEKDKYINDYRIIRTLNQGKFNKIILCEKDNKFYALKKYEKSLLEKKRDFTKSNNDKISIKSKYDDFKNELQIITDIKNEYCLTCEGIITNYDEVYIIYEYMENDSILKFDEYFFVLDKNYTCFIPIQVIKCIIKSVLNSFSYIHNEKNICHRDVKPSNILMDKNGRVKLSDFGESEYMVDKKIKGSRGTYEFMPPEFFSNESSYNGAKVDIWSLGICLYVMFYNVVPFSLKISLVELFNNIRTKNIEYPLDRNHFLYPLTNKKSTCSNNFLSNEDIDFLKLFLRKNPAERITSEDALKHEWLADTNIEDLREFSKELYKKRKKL

[8] = molecular target: Calcium-dependent protein kinase 4 (Plasmodium falciparum (isolate 3D7)) (UniProt Q8IBS5); assay: PfCDPK4 kinase inhibitors, biochemical, TCAMS library (AID 1159588; cut-off not given, nearly all actives have IC50 up to about 0.91 µM); conditions: recombinant PfCDPK4, Kinase-Glo ATP depletion luminescence
Sequence of Calcium-dependent protein kinase 4 (Plasmodium falciparum (isolate 3D7)) (Q8IBS5 whole entry, looked up): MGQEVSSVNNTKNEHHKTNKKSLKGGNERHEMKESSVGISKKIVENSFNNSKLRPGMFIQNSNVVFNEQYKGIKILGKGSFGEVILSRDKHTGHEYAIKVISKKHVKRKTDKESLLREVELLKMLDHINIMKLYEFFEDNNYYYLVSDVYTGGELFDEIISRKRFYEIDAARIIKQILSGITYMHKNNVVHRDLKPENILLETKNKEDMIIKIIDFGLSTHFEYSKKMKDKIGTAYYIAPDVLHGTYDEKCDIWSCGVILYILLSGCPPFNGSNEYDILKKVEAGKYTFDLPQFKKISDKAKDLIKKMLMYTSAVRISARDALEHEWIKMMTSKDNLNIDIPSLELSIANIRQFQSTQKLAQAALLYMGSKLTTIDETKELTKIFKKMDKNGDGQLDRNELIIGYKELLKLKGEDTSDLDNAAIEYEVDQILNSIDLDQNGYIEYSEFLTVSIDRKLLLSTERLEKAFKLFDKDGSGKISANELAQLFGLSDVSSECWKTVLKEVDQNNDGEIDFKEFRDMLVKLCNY

| Structure (SMILES) | growth inhibition [1] | inhibition [2] | inhibition [3] [%] | growth inhibition [4] | outcome [5] | outcome [6] | outcome [7] | outcome [8] |
| --- | --- | --- | --- | --- | --- | --- | --- | --- |
| CCn1ncc2c(N3CCCC3=O)cc(C(=O)N[C@@H](Cc3ccccc3)[C@H](O)CNC(C)(C)c3cccc(OC)c3)cc21 | 97% (active) | 6% | 0 | 98% (active) | inactive | inactive | inactive | inactive |
| Nc1nc(N)c2c(ccc3nccc32)[nH]1 | -1% | 58% (active) | 8 | 88% (active) | inactive | inactive | inactive | inactive |
| COc1ccc(NC(=O)[C@H](C)Nc2cc(C)nc(NCC3CCCCC3)n2)cc1 | 13% | 12% | -3 | 92% (active) | inactive | inactive | inactive | inactive |
| CCCN(Cc1ccc(C)cc1)Cc1cc(=O)c2cc(Cl)ccc2[nH]1 | 91% (active) | 51% (active) | 4 | 86% (active) | inactive | inactive | inactive | inactive |
| CC(=NNC(=S)NCCc1ccccc1)c1ccccn1 | 99% (active) | 73% (active) | 8 | 100% (active) | inactive | inactive | inactive | inactive |
| O=C(CCC1CCCCC1)NCCNc1cccc2ccccc12 | 57% (active) | 7% | -1 | 90% (active) | inactive | inactive | inactive | inactive |
| NC(N)=Nc1nc(-c2cccc(NC(=O)NCC(c3ccccc3)c3ccccc3)c2)cs1 | 87% (active) | -3% | 1 | 100% (active) | inactive | inactive | inactive | inactive |
| Cc1ccc(C(=O)Nc2cc(S(=O)(=O)N3CCCC3)ccc2OCC(F)(F)F)cc1 | 3% | -2% | 3 | 93% (active) | inactive | inactive | inactive | inactive |
| COc1cc2nc(SCC(C)C)n(CCCn3ccnc3)c(=N)c2cc1OC | 78% (active) | 15% | -2 | 99% (active) | inactive | inactive | inactive | inactive |
| Cc1nc2nc(N)nc(N)c2c(C)c1Cc1cccc(C(N)=O)c1 | -1% | 59% (active) | 5 | 91% (active) | inactive | inactive | inactive | inactive |
| Cc1ccccc1CNc1noc(-c2sccc2Br)n1 | 88% (active) | -2% | -3 | 99% (active) | inactive | inactive | inactive | inactive |
| CN(C)C(=O)O[C@@H]1CN[C@H](C#Cc2cc3ncnc(Nc4ccc5c(cnn5Cc5cccc(F)c5)c4)c3s2)C1 | 68% (active) | 0% | 7 | 97% (active) | inactive | inactive | inactive | inactive |
| COc1ccc2nccc(N3CCC(O)(CCNCc4ccc5c(n4)NC(=O)CO5)CC3)c2n1 | 24% | 18% | -4 | 100% (active) | inactive | inactive | inactive | inactive |
| COc1ccc(NC(=O)CCNc2cc(C)nc(NCCc3ccccc3)n2)cc1 | 0% | 3% | -2 | 85% (active) | inactive | inactive | inactive | inactive |
| CN1CCC(NCCS(=O)(=O)c2cccc(Nc3ccc(-c4cccc(F)c4)cn3)c2)CC1 | -3% | 27% | 5 | 99% (active) | inactive | inactive | inactive | inactive |
| COCCCNc1sc(S(=O)(=O)c2ccccc2)nc1S(=O)(=O)c1ccc(C)cc1 | 44% | 7% | -1 | 84% (active) | inactive | inactive | inactive | inactive |
| COc1ccc2oc(=O)c(C#N)c(O)c2c1 | -4% | -2% | 2 | 99% (active) | inactive | inactive | inactive | inactive |
| O=C(Nc1ccc(Br)cc1)c1cc(Br)ccc1NS(=O)(=O)c1cc(C(F)(F)F)cc(C(F)(F)F)c1 | 67% (active) | 68% (active) | -7 | 85% (active) | inactive | inactive | inactive | inactive |
| O=C(NCCCN1CCC(N2CCCCC2)CC1)C1=Cc2cc(Br)ccc2OC1 | 19% | 26% | -1 | 100% (active) | inactive | inactive | inactive | inactive |
